Each compound was assayed against BDNF/NT-3 growth factors receptor (Homo sapiens) (UniProt Q16620). Settings: at 1 µM.
Chain of BDNF/NT-3 growth factors receptor (Homo sapiens) (Q16620 32-822 limits assumed): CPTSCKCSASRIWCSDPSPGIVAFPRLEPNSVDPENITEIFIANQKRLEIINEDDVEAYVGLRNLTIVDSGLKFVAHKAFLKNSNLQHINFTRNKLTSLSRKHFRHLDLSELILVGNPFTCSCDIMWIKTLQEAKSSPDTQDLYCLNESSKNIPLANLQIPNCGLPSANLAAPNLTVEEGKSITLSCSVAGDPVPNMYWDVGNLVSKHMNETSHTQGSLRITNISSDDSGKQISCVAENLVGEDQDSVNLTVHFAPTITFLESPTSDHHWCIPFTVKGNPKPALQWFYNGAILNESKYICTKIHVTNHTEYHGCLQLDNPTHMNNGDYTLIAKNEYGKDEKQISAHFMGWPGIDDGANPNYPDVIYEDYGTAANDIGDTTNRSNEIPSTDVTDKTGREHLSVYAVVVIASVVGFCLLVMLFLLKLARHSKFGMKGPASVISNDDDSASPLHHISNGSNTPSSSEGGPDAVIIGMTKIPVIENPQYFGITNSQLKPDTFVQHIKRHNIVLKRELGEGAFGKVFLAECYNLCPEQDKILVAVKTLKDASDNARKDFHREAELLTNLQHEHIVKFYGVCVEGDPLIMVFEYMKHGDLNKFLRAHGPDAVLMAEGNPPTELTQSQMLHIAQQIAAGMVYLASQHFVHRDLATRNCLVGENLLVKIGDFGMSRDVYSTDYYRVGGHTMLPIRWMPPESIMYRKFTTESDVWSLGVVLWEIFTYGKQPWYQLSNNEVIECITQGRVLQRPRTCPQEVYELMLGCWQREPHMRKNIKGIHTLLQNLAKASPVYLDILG

| Structure (SMILES) | residual activity |
| --- | --- |
| COC(=O)[C@@]1(O)C[C@H]2O[C@]1(C)n1c3ccccc3c3c4c(c5c6ccccc6n2c5c31)C(=O)NC4 | 0% |
| CC(C)(C)c1cc(C=C(C#N)C#N)cc(Br)c1O | 117% |
| COc1cc2ncnc(Nc3ccc(OCc4ccccc4)cc3)c2cc1OC | 93% |
| O=C1NC(=O)c2c1c1c3ccccc3n3c1c1c2c2ccccc2n1C1CCC3O1 | 19% |
| CCn1cnc2c(Nc3cccc(Cl)c3)nc(N[C@@H]3CCCC[C@@H]3N)nc21 | 15% |
| CC(C)[C@H](CO)Nc1nc(Nc2cccc(Cl)c2)c2ncn(C(C)C)c2n1 | 8% |
| O=[N+]([O-])/C=C/c1ccc2c(c1)OCO2 | 120% |
| O=C1c2ccccc2-c2nc3nnnn3nc21 | 123% |
| CCc1nc(-c2ccc(OC)cc2)[nH]c1-c1ccncc1 | 113% |
| O=c1[nH]c2ccccc2n1C1CCN(Cc2ccc(-c3nc4cc5[nH]cnc5cc4nc3-c3ccccc3)cc2)CC1 | 75% |
| C[S+]([O-])c1ccc(-c2nc(-c3ccc(F)cc3)c(-c3ccncc3)[nH]2)cc1 (centres undefined) | 94% |
| O=C1Nc2ccc3ncsc3c2/C1=C/c1c[nH]cn1 | 19% |
| c1cc(-c2cnn3cc(-c4ccc(OCCN5CCCCC5)cc4)cnc23)ccn1 | 61% |
| CN[C@@H]1C[C@H]2O[C@@](C)([C@@H]1OC)n1c3ccccc3c3c4c(c5c6ccccc6n2c5c31)C(=O)NC4 | 29% |

What follows are compounds tested against BDNF/NT-3 growth factors receptor (Homo sapiens) (UniProt Q16620). Settings: at 10 µM.

| Structure (SMILES) | residual activity |
| --- | --- |
| COC(=O)[C@@]1(O)C[C@H]2O[C@]1(C)n1c3ccccc3c3c4c(c5c6ccccc6n2c5c31)C(=O)NC4 | 0% |
| CC(C)(C)c1cc(C=C(C#N)C#N)cc(Br)c1O | 134% |
| COc1cc2ncnc(Nc3ccc(OCc4ccccc4)cc3)c2cc1OC | 122% |
| O=C1NC(=O)c2c1c1c3ccccc3n3c1c1c2c2ccccc2n1C1CCC3O1 | 14% |
| CCn1cnc2c(Nc3cccc(Cl)c3)nc(N[C@@H]3CCCC[C@@H]3N)nc21 | 0% |
| CC(C)[C@H](CO)Nc1nc(Nc2cccc(Cl)c2)c2ncn(C(C)C)c2n1 | 0% |
| O=[N+]([O-])/C=C/c1ccc2c(c1)OCO2 | 119% |
| O=C1c2ccccc2-c2nc3nnnn3nc21 | 119% |
| CCc1nc(-c2ccc(OC)cc2)[nH]c1-c1ccncc1 | 107% |
| O=c1[nH]c2ccccc2n1C1CCN(Cc2ccc(-c3nc4cc5[nH]cnc5cc4nc3-c3ccccc3)cc2)CC1 | 70% |
| C[S+]([O-])c1ccc(-c2nc(-c3ccc(F)cc3)c(-c3ccncc3)[nH]2)cc1 (centres undefined) | 104% |
| O=C1Nc2ccc3ncsc3c2/C1=C/c1c[nH]cn1 | -11% |
| COc1ccc2c(c[n+](C)c3c4cc5c(cc4ccc23)OCO5)c1OC | 81% |
| c1cc(-c2cnn3cc(-c4ccc(OCCN5CCCCC5)cc4)cnc23)ccn1 | 7% |
| CN[C@@H]1C[C@H]2O[C@@](C)([C@@H]1OC)n1c3ccccc3c3c4c(c5c6ccccc6n2c5c31)C(=O)NC4 | -12% |
